# Measured values reported in PubChem BioAssay (NCI).
# “And” between values parts separate entries of the source, which are not always exact repeats. Identical values can stand only once. This is part of a sample that, as a whole, favours compounds with a hit. Of some 83,000 tested, about 20% had one in any assay.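 In brief: 96-well plates, 48 h treatment, single concentration, percent growth endpoint.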 The source made the active and inactive calls. The calls were made as follows: active = growth percent below 10; inactive = the rest.
# Columns and labels:
# Test in all cases: NCI-60 one-dose screen, 48 h (100 = growth as untreated, 0 = no growth, -100 = all killed)
# Conditions in all cases: 10 µM unless noted
# UACC-62 melanoma = system: UACC-62 melanoma
# TK-10 renal = system: TK-10 renal
# HT29 colon = system: HT29 colon
# SNB-75 CNS = system: SNB-75 CNS
# SNB-19 CNS = system: SNB-19 CNS
# PC-3 prostate = system: PC-3 prostate
# LOX IMVI melanoma = system: LOX IMVI melanoma
# SK-MEL-28 melanoma = system: SK-MEL-28 melanoma
# SK-MEL-2 melanoma = system: SK-MEL-2 melanoma
# SN12C renal = system: SN12C renal
# UO-31 renal = system: UO-31 renal
# ACHN renal = system: ACHN renal
# CAKI-1 renal = system: CAKI-1 renal
# A498 renal = system: A498 renal
# CCRF-CEM leukemia = system: CCRF-CEM leukemia
# MOLT-4 leukemia = system: MOLT-4 leukemia
# U251 CNS = system: U251 CNS
structure (smiles),measurement,setting,value
Cc1sccc1C(=S)Nc1ccc(Cl)c(/C=N/OC(C)(C)C)c1,growth,UACC-62 melanoma,-86.5% [100 µM] (active) and -92.3% [100 µM] (active)
same,growth,TK-10 renal,-91.4% [100 µM] (active) and -90.7% [100 µM] (active)
C=C1CC(O)C2C(=C)C(=O)OC2C2C(C)C(=O)CC12 (stereo not drawn),growth,UACC-62 melanoma,-89.7% [100 µM] (active) and -97.7% [100 µM] (active)
same,growth,TK-10 renal,-95.6% [100 µM] (active) and -97% [100 µM] (active)
CCOC(=O)CCCOc1cc(-c2ccccc2F)nc2cc3c(cc12)OCO3,growth,UACC-62 melanoma,31.5% [100 µM] (inactive) and -31.4% [100 µM] (active)
same,growth,TK-10 renal,58.8% [100 µM] (inactive) and 0% [100 µM] (active)
CCCOC(=O)c1ccc2c(c1)[N+](=O)C(C(=O)c1ccccc1)=C(C(F)(F)F)[N+]2=O,growth,HT29 colon,-92.1% (active)
same,growth,SNB-75 CNS,-98.5% (active)
same,growth,SNB-19 CNS,-88.9% (active)
same,growth,PC-3 prostate,-91.5% (active)
same,growth,UACC-62 melanoma,-92.4% (active)
same,growth,LOX IMVI melanoma,-74.7% (active)
same,growth,SK-MEL-28 melanoma,-96.8% (active)
same,growth,SK-MEL-2 melanoma,-87.6% (active)
same,growth,SN12C renal,-92.3% (active)
same,growth,UO-31 renal,-89% (active)
same,growth,TK-10 renal,-99.1% (active)
same,growth,ACHN renal,-91.8% (active)
same,growth,CAKI-1 renal,-92.5% (active)
same,growth,A498 renal,-90.9% (active)
same,growth,CCRF-CEM leukemia,-64.4% (active)
same,growth,MOLT-4 leukemia,-63.3% (active)
CCOc1cc2c(cc1O)/C(=N\N)C[C@@H]1[C@@H]2CC[C@]2(C)[C@@H](O)CC[C@@H]12,growth,UACC-62 melanoma,17.1% [100 µM] (inactive) and -96.8% [100 µM] (active)
same,growth,TK-10 renal,36.7% [100 µM] (inactive) and -97% [100 µM] (active)
NNC1=N/C(=C\c2ccco2)C(Cl)=N1,growth,UACC-62 melanoma,10.8% [100 µM] (inactive) and -100% [100 µM] (active)
same,growth,TK-10 renal,67% [100 µM] (inactive) and 2.87% [100 µM] (active)
C1CCC([PH+](C2CCCCC2)C2CCCCC2[PH+](C2CCCCC2)C2CCCCC2)CC1.[Au].[CH-]1CCCCC1CC1CCCC[N-]1 (stereo not drawn),growth,SNB-75 CNS,19.8% (inactive)
COc1cc([N+](=O)[O-])c(OC)c2c(Nc3ccc(S(=O)(=O)O)c4cc(S(=O)(=O)O)cc(S(=O)(=O)O)c34)cc(C)nc12,growth,UACC-62 melanoma,-91% [100 µM] (active) and -100% [100 µM] (active)
same,growth,TK-10 renal,-99.9% [100 µM] (active) and -100% [100 µM] (active)
O=c1[nH]c(=S)[nH]c(=O)n1Cc1cccc2ccccc12,growth,HT29 colon,110% (inactive)
same,growth,SNB-75 CNS,81.8% (inactive)
same,growth,U251 CNS,93.1% (inactive)
same,growth,PC-3 prostate,92.8% (inactive)
same,growth,UACC-62 melanoma,89.7% (inactive)
same,growth,LOX IMVI melanoma,94.3% (inactive)
same,growth,SK-MEL-28 melanoma,103% (inactive)
same,growth,SN12C renal,101% (inactive)
same,growth,UO-31 renal,93% (inactive)
same,growth,ACHN renal,97.7% (inactive)
same,growth,CAKI-1 renal,86.9% (inactive)
same,growth,A498 renal,85.4% (inactive)
same,growth,CCRF-CEM leukemia,105% (inactive)
C=CCCCCCCCCC(=O)[O-].C=CCCCCCCCCC(=O)[O-].[Zn+2],growth,SNB-19 CNS,100% (inactive)
same,growth,UO-31 renal,80.7% (inactive)
C=C1C(=O)OC2/C=C(/C)C3(O)OC(C)(CC(OC(=O)C(C)C)C12)CC3OC(C)=O (stereo not drawn),growth,UACC-62 melanoma,-93% [100 µM] (active)
same,growth,TK-10 renal,-95.3% [100 µM] (active)
N#Cc1c(=N)cc2c3ccccc3oc3c(C#N)c(N)[nH]c1c32,growth,UACC-62 melanoma,74.6% [100 µM] (inactive) and 13.9% [100 µM] (inactive)
same,growth,TK-10 renal,47.1% [100 µM] (inactive) and 2.25% [100 µM] (active)
COC(=O)C(=O)C(C(=O)C(=O)Nc1ccccc1C(=O)OC)c1nc2ccc(C(=O)c3ccccc3)cc2[nH]c1=O (stereo not drawn),growth,UACC-62 melanoma,54.3% [100 µM] (inactive) and 12.8% [100 µM] (inactive)
same,growth,TK-10 renal,82.4% [100 µM] (inactive) and 16.6% [100 µM] (inactive)
CC(C)(C)N/N=C(\C(=O)Nc1ccc([N+](=O)[O-])cc1[N+](=O)[O-])c1nc2ccc([N+](=O)[O-])cc2[nH]c1=O,growth,UACC-62 melanoma,54.2% [100 µM] (inactive) and 17.5% [100 µM] (inactive)
same,growth,TK-10 renal,97.2% [100 µM] (inactive) and 67.6% [100 µM] (inactive)
Cc1ccc(C(=O)O[C@H](C(=O)O)[C@H](OC(=O)c2ccc(C)cc2)C(=O)O)cc1,growth,SNB-19 CNS,102% (inactive)
same,growth,UO-31 renal,85.1% (inactive)
N#Cc1sc2nc(/C=C3/C=CC=CC3=O)c(O)n2c1N,growth,UACC-62 melanoma,18.5% [100 µM] (inactive) and 7.16% [100 µM] (active)
same,growth,TK-10 renal,78.8% [100 µM] (inactive) and 47.7% [100 µM] (inactive)
CC(=O)c1cc2c(s1)C(=O)c1scc(C(C)=O)c1C2=O,growth,UACC-62 melanoma,-37.8% [100 µM] (active) and -81.8% [100 µM] (active)
same,growth,TK-10 renal,-9.55% [100 µM] (active) and -86% [100 µM] (active)
CCOC(=O)C1=C(C)N2C(=NC3=C(CCCC/C3=C\c3ccccc3)C2c2ccccc2)S1 (stereo not drawn),growth,HT29 colon,84.4% (inactive)
same,growth,SNB-75 CNS,96.9% (inactive)
same,growth,U251 CNS,98.3% (inactive)
same,growth,PC-3 prostate,87.6% (inactive)
same,growth,UACC-62 melanoma,85.5% (inactive)
same,growth,LOX IMVI melanoma,100% (inactive)
same,growth,SK-MEL-28 melanoma,98% (inactive)
same,growth,SN12C renal,101% (inactive)
same,growth,UO-31 renal,91% (inactive)
same,growth,ACHN renal,102% (inactive)
same,growth,CAKI-1 renal,90.2% (inactive)
same,growth,A498 renal,92.3% (inactive)
same,growth,CCRF-CEM leukemia,98.3% (inactive)
same,growth,MOLT-4 leukemia,96.4% (inactive)
Nc1c(Br)cc(Br)cc1-c1n[nH]c(=O)[nH]c1=O,growth,HT29 colon,99.7% (inactive)
same,growth,SNB-75 CNS,85.5% (inactive)
same,growth,U251 CNS,100% (inactive)
same,growth,PC-3 prostate,99% (inactive)
same,growth,UACC-62 melanoma,106% (inactive)
same,growth,LOX IMVI melanoma,96.1% (inactive)
same,growth,SK-MEL-28 melanoma,110% (inactive)
same,growth,SN12C renal,109% (inactive)
same,growth,UO-31 renal,74.3% (inactive)
same,growth,ACHN renal,91.9% (inactive)
same,growth,CAKI-1 renal,86.4% (inactive)
same,growth,A498 renal,91.7% (inactive)
same,growth,MOLT-4 leukemia,65.8% (inactive)
Nc1cc2c3c(cccc3c1)C(=O)N(c1ccc(OCCN3CCCCC3)cc1)C2=O,growth,UACC-62 melanoma,-67.3% [100 µM] (active) and -100% [100 µM] (active)
same,growth,TK-10 renal,-13.5% [100 µM] (active) and -100% [100 µM] (active)
O=c1[nH]c(=O)n(C2CC(O)C(CO)O2)cc1Br (stereo not drawn),growth,UACC-62 melanoma,72.2% [100 µM] (inactive) and 19.1% [100 µM] (inactive)
same,growth,TK-10 renal,67.2% [100 µM] (inactive) and 21% [100 µM] (inactive)
COC(=O)[C@@H]1CCCN1C(=O)[C@@H]1CCCN1C(=O)[C@@H](Cc1c[nH]c2ccccc12)NC(=S)Nc1cc(C(F)(F)F)cc(C(F)(F)F)c1,growth,HT29 colon,51.1% (inactive)
same,growth,SNB-75 CNS,32.7% (inactive)
same,growth,SNB-19 CNS,69.3% (inactive)
same,growth,PC-3 prostate,43.4% (inactive)
same,growth,UACC-62 melanoma,58.1% (inactive)
same,growth,LOX IMVI melanoma,23.3% (inactive)
same,growth,SK-MEL-28 melanoma,33.7% (inactive)
same,growth,SK-MEL-2 melanoma,39.9% (inactive)
same,growth,SN12C renal,65.7% (inactive)
same,growth,UO-31 renal,41.4% (inactive)
same,growth,TK-10 renal,83.5% (inactive)
same,growth,ACHN renal,61.9% (inactive)
same,growth,CAKI-1 renal,56.9% (inactive)
same,growth,A498 renal,99.6% (inactive)
same,growth,CCRF-CEM leukemia,19.9% (inactive)
same,growth,MOLT-4 leukemia,22.3% (inactive)
CC12CCC3c4cc(Br)c(O)c(Br)c4CCC3C1CCC2O (stereo not drawn),growth,UACC-62 melanoma,7.01% [100 µM] (active) and -44.7% [100 µM] (active)
same,growth,TK-10 renal,12.2% [100 µM] (inactive) and -95.7% [100 µM] (active)
COc1c2c(c(OC)c3c1c(=O)c1ccccc1n3C)OCO2,growth,UACC-62 melanoma,-0.25% [100 µM] (active)
same,growth,TK-10 renal,54.2% [100 µM] (inactive)
Cc1ccc(/C=N/Nc2cc(C)c3ccccc3n2)s1,growth,UACC-62 melanoma,-69.9% [100 µM] (active) and -49% [100 µM] (active)
same,growth,TK-10 renal,-63.7% [100 µM] (active) and -75.8% [100 µM] (active)
CN(C)CCNc1ccc(NCC[N+](C)(C)Cc2ccc([N+](=O)[O-])cc2)c2c1C(=O)c1ccccc1C2=O,growth,UACC-62 melanoma,37.1% [25 µM] (inactive) and 1.14% [25 µM] (active)
same,growth,TK-10 renal,36.4% [25 µM] (inactive) and 2.65% [25 µM] (active)
